# Test results as given in PubChem BioAssay AID1835 (Johns Hopkins Ion Channel Center, 2009).
# Hit rate of the full screen: of about 2,400 compounds, about 750 (31%) were called active. Some of the results follow. Values without a mark were called inactive.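 How the source made its calls: active means median signal gain over dofetilide-blocked control wells reaching their mean plus 3 SD, so readout 1 at least 0; inactive means the rest.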
# Biological target: Voltage-gated inwardly rectifying potassium channel KCNH2 (Homo sapiens) (UniProt Q12809)
# Sequence (Q12809 whole entry, looked up): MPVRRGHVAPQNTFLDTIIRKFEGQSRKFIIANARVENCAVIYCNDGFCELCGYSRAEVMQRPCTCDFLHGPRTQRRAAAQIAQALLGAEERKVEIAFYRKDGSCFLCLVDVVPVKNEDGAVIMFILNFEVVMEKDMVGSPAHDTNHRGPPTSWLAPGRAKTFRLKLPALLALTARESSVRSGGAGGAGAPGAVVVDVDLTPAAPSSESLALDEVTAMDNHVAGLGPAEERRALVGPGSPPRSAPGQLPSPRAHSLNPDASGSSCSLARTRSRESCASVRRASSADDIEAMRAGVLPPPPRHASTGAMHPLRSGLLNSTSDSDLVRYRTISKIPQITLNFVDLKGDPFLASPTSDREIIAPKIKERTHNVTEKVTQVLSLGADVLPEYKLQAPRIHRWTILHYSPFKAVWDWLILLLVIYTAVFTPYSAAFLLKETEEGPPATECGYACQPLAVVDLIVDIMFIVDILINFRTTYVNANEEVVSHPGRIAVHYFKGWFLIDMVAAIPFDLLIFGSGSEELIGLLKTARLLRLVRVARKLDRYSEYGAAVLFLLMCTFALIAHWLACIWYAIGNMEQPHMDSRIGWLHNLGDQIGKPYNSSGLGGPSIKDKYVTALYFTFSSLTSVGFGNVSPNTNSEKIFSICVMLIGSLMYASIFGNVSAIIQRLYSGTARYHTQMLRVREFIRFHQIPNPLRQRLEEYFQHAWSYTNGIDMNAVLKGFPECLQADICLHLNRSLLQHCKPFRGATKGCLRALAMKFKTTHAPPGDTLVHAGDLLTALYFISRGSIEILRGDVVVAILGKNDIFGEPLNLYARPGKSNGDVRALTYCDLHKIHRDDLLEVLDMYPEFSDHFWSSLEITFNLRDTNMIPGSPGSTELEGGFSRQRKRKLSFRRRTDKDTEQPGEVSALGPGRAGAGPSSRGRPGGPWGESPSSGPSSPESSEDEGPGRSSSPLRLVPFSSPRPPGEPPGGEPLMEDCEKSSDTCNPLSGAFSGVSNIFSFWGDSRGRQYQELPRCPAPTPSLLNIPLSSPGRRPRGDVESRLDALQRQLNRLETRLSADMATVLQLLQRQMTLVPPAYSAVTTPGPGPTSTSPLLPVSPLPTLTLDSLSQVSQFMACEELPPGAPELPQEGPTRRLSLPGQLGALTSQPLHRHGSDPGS
# Assay: modulators restoring hERG flux under dofetilide – cell-based, thallium flux, duplicate retest, dofetilide IC70, confirmation (AID 1835)
# Conditions: hERG cell line, FluxOR thallium flux, dofetilide-blocked; at 10 µM; hits give high values
row,Compound,"activity increase over dofetilide control, less the hit threshold"
1,CCC(=O)N1c2ccc(C)cc2C2=NNC(=S)NC21O (configuration not stated),-6%
2,Cc1nn(C)c(C(=O)NC(=S)Nc2ccccc2Br)c1Cl,27% (active)
3,S=C(NCc1ccccc1)NCc1ccccc1Cl,-9%
4,CCOC(=O)c1c(-c2ccccc2)csc1NC(=S)NC,7% (active)
5,Cc1ccc(-c2nc3ccccc3c(=O)n2O)cc1,14% (active)
6,O=C1CC(C(=O)N2CCOCC2)C2(CCCCC2)O1 (configuration not stated),-19%
7,C=CCN(CC=C)C(=S)NC(=O)/C=C/c1ccc(OC)cc1,1% (active)
8,COc1cccc(N2CC(C(=O)Nc3nnc(SCC(=O)NCC4CCCO4)s3)CC2=O)c1 (configuration not stated),-4%
9,CCOC(=O)Cc1csc(NC(=S)NC(=O)c2ccc(C)cc2)n1,-18%
10,O=C(CCc1ccccc1)Nc1nnc(-c2ccccn2)o1,-12%
11,O=c1c2cc(Cl)ccc2nc(-c2ccccc2)n1O,18% (active)
12,CCc1nnc(NC(=O)COc2ccc([N+](=O)[O-])cc2)s1,-11%
13,Cc1occc1C(=O)Nc1cccc([N+](=O)[O-])c1,-20%
14,COCCNC(=O)C(=O)N/N=C/c1ccc(C(=O)OC)cc1,-11%
15,CCCCOC(=S)NC(=O)c1sc2ccccc2c1Cl,86% (active)
16,COc1ccccc1-n1c(CCC(=O)O)ccc1-c1ccccc1,-12%
17,Cc1c(C(=O)NNC(=O)c2ccncc2)oc2ccc(Br)cc12,-12%
18,CC(C)c1cccc(C(C)C)c1NC(=O)COC(=O)[C@H](C)NC(N)=O,-11%
19,CC(Oc1ccc(Br)cc1Br)C(=O)Nc1cccnc1 (configuration not stated),9% (active)
20,CCOc1ccc2nc(/N=C/c3nc(-c4ccc(Br)cc4)oc3O)sc2c1,11% (active)
21,CC1=CCC[C@@H]2[C@@](C)(CC/C(C)=C/C(=O)O)[C@H](C)CC[C@@]12C,84% (active)
22,O=c1cc(O)c2ccccc2n1Cc1ccccc1Cl,-8%
23,CC(Oc1ccc(Cl)cc1Cl)C(=O)Nc1cccnc1 (configuration not stated),-23%
24,C=CCN(CC=C)C(=S)NC(=O)c1ccc([N+](=O)[O-])cc1,56% (active)
25,C/C(=C/CCC(C)[C@H]1CC[C@@]2(C)C3=C(CC[C@]12C)[C@@]1(C)CCC(=O)C(C)(C)[C@@H]1CC3)C(=O)O (some centres not stated),45% (active)
26,Oc1ccc(Br)cc1-c1n[nH]c(=S)n1Cc1ccccc1,-17%

row,Compound,"activity increase over dofetilide control, less the hit threshold"
1,O=C(CSc1nnc(-c2ccncc2)o1)c1cccc([N+](=O)[O-])c1,-10%
2,CC(C)CCn1c(=S)[nH]c2ncccc2c1=O,-1%
3,O=C(/C=C/Nc1ccccc1)C(F)(F)F,-14%
4,CC(=O)C1=C(C)NC(=O)NC1/C=C/c1ccccc1 (configuration not stated),-1%
5,COc1ccc(CN(Cc2cccnc2)C(=S)NCCc2ccccc2)cc1OC,-11%
6,CCOc1ccccc1Nc1nc(-c2sc(C)nc2C)cs1,-9%
7,COc1cc2c(cc1OC)C(C)N(C(=S)NC(=O)c1ccccc1)CC2 (configuration not stated),-18%
8,O=C(Nc1ccccc1)OCCCCCOC(=O)Nc1ccccc1,-11%
9,O=C(/C=C/c1ccccc1)CC(=O)c1ccccc1O,11% (active)
10,CCCNC(=O)N1CCN(S(=O)(=O)c2ccc(C)cc2)CC1,-16%
11,O=c1c2[nH]c3ccccc3c2nc2n1CCCS2,3% (active)
12,C=CCn1c(=S)[nH]c2scc(-c3cccs3)c2c1=O,90% (active)
13,Nc1nc(O)c(N=Nc2ccc(S(N)(=O)=O)cc2)c(=O)[nH]1,6% (active)
14,Cc1ccc(C)c2sc(NC(=O)c3nc4ccccc4s3)nc12,35% (active)
15,OCCN1CCN(c2ncnc3c2sc2nc(N4CCOCC4)c4c(c23)CCC4)CC1,-27%
16,O=C1C(=Cc2cccn2-c2ccc(O)cc2)C(=O)c2ccccc21,-18%
17,O=c1c2cc(Br)ccc2nc(-c2ccc(Cl)cc2)n1O,101% (active)
18,O=C(O)CCCCn1c(SCc2ccccc2Cl)nc2ccsc2c1=O,4% (active)
19,CC(C)c1nc2sc3c(=S)nc[nH]c3c2c2c1CCC2,52% (active)
20,COc1cc(/C=C2/SC(=S)N(CC(=O)O)C2=O)ccc1OCC(=O)Nc1ccc(C)c(C)c1,89% (active)
21,Cc1nc(-c2ccccc2)cn(O)c1=O,16% (active)
22,CCOc1cc(N2CCCC2)ccc1[N+](=O)[O-],-3%
23,Cc1onc(-c2ccccc2Cl)c1C(=O)NC(=S)Nc1ccc(C(C)C)cc1,-20%
24,CCCn1c(SC(C)C(=O)N2CCOCC2)nc2ccc(Br)cc2c1=O (configuration not stated),-11%
25,O=C(O)CCCn1cc(NC(=O)COc2ccc(F)cc2)cn1,-17%
26,Cc1c(C(=O)NN2CCN(C)CC2)cccc1[N+](=O)[O-],-16%

row,Compound,"activity increase over dofetilide control, less the hit threshold"
1,O=C(NC(=S)NCCc1ccc(Cl)cc1)c1ccco1,-7%
2,C=CCn1c(=S)[nH]c2sc3c(c2c1=O)CCCC3,30% (active)
3,Cc1nn(-c2cccc(C(F)(F)F)c2)c(Cl)c1/C=N/Nc1cccc(C(=O)O)c1,-28%
4,O=C1CN(S(=O)(=O)c2ccccc2)CC(=O)N1CCc1ccccc1,-6%
5,Oc1oc(-c2cccc3ccccc23)nc1/C=N/c1nccs1,4% (active)
6,CCn1c(=S)[nH]c2c(c1=O)C(C)(C)Cc1ccccc1-2,26% (active)
7,Oc1ccc(Cl)cc1C1=NNC(c2cccs2)C1 (configuration not stated),10% (active)
8,CC1c2nc3ccccc3n2C(CC(=O)NCCCN2CCOCC2)C(=O)N1Cc1ccccc1 (configuration not stated),-8%
9,Nc1cc(-c2ccc(Br)cc2)[nH]n1,-11%
10,CC(=O)c1c(N2CCN(Cc3ccccc3)CC2)[nH]c(-c2ccccc2)nc1=S,15% (active)
11,CC(C)CSC1=NSC2=NC(=O)/C(=C\c3ccccc3)C(=N)N12,32% (active)
12,Cc1ccc(NC(=S)N2CCN(c3ccccc3F)CC2)c(C)c1,-8%
13,CC(=O)Nc1ccccc1C(=O)C(=O)Nc1ccc(Cl)cc1,-3%
14,O=C(Nc1ccccc1C(=O)O)c1cccc(NC(=O)c2ccco2)c1,-3%
15,CC(C)NC(=S)N/N=C/c1ccc(C(C)(C)C)cc1,-13%
16,CCn1c(SCC(N)=O)nc2sc3c(c2c1=O)CCCC3,3% (active)
17,Cc1ccc(N2C(=O)c3ccccc3C2(O)c2ncc[nH]2)cc1 (configuration not stated),-18%
18,COCCNC(=O)C(c1ccncc1)N(C(=O)Cn1nnc2ccccc21)c1ccc(OC)cc1 (configuration not stated),-9%
19,Cc1cccc(-n2c(=S)[nH]c3sc4c(c3c2=O)CCc2ccccc2-4)c1,-6%
20,S=c1[nH]nc(-c2ccccc2)n1/N=C/c1ccc(-c2ccccc2Cl)o1,-4%
21,O=C(Nc1nc2c(F)cc(F)cc2s1)C1COc2ccccc2O1 (configuration not stated),-6%
22,COc1ccc(/C=C/C(=O)NC(=S)NNC(=O)c2cccs2)cc1,-24%
23,O=C(NC(=S)N(CCc1ccccc1)CCc1ccccc1)c1ccco1,53% (active)
24,CSC(=S)N/N=C/c1ccccc1,34% (active)
25,COc1ccc(NC(=S)Nc2ccccn2)cc1,-11%
26,CN(C)S(=O)(=O)c1cc(NC2CC(=O)N(c3ccc(F)cc3)C2=O)ccc1Cl (configuration not stated),-2%

row,Compound,"activity increase over dofetilide control, less the hit threshold"
1,Cc1cccc(N(C(=O)c2csnn2)C(C(=O)NCc2ccccc2)c2ccncc2)c1 (configuration not stated),-11%
2,CCC1(c2ccccc2)NC(=S)N(c2ccc(C)c(C)c2)N1 (configuration not stated),86% (active)
3,CC(C)Cc1nnc(NC(=O)Cc2ccccc2[N+](=O)[O-])s1,-5%
4,Cc1ccc(NC(=O)C2C3CCC(O3)C2C(=O)O)cc1C (configuration not stated),-1%
5,O=[N+]([O-])c1ccc(S(=O)(=O)Nc2ccc(S(=O)(=O)N3CCCC3)cc2)cc1,-23%
6,CC(/C=C1\N=C(SCc2ccccc2Cl)SC1=O)=C\c1ccccc1,-9%
7,CC(=O)NC1C(Oc2ccccc2C)OC(CO)C(O)C1O (configuration not stated),-10%
8,Cc1nn(CC(=O)Nc2ccc(C(=O)N3CCCC3)cc2)c(=O)c2ccccc12,-11%
9,O=C(NC(=S)Nc1cccc(C(F)(F)F)c1)c1csnn1,102% (active)
10,C=CCn1c(O)c(N=NC(=S)Nc2ccccc2F)c2cc(S(=O)(=O)N3CCOCC3)ccc21,0%
11,C=CCN(CC=C)C(=S)NC(=O)c1ccc(OC)c(Br)c1,48% (active)
12,Cc1onc(C(=O)N2CCC(C(N)=O)CC2)c1-c1ccccc1Cl,-17%
13,Cc1cc(S(=O)(=O)Nc2ccc(C(=O)N3CCN(C(=O)c4ccco4)CC3)cc2)ccc1F,-13%
14,CN1CCN(S(=O)(=O)c2cccc(S(=O)(=O)c3ccc(Cl)cc3)c2)CC1,-10%
15,COc1ccc(CC(=O)Nc2ccccc2Oc2ccccc2)cc1,-13%
16,COc1ccc(OCC(=O)Nc2c3c(nn2-c2ccc(OC)cc2)CS(=O)(=O)C3)cc1,-18%
17,CCOc1cccc(C(=O)Nc2ccc3[nH]ncc3c2)c1,-18%
18,O=c1c(-c2ccc(Cl)cc2)[n+]([O-])c2ccccc2n1O,64% (active)
19,COc1cc(/C=C2/OC(=O)c3cc([N+](=O)[O-])ccc32)cc(OC)c1OC,-10%
20,O=C(NC(=S)Nc1cc(C(F)(F)F)ccc1Cl)c1ccccc1,1% (active)
21,Cc1cccc(C)c1NC(=O)Cn1cnc2c(=O)n(C)c(=O)n(C)c21,-17%
22,CC1Cc2ccccc2N1C(=S)NC(=O)c1ccc(Cl)cc1Cl (configuration not stated),55% (active)
23,CCCCCCc1cc2cc(-c3nnc(-c4ccccc4O)o3)c(=O)oc2cc1O,-16%
24,O=c1c(Cc2ccccc2)c(O)nc2n1CCCS2,-3%
